Shown are actives, neighbours in structure and some others; about 3% of the full set was active somewhere.
15-hLO-2 inh = qHTS Assay for Inhibitors of 15-hLO-2 (15-human lipoxygenase 2) | AID 881, 2007 | purified 15hLO-2, xylenol orange hydroperoxide absorbance | Polyunsaturated fatty acid lipoxygenase ALOX15B (Homo sapiens), O15296 | Potency, µM (titrated, usually from 57.1 µM), for inactives: at the highest dose activity change, negative = inhibition, actives largely listed as inhibitors | hit rate 0.56% among 110,000; note: potency is the fitted concentration of half-maximal effect; nearly all actives have a fitted effect of over 60% in size
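Enzyme 50 nM, AA 45 uM, 25 mM Hepes pH 7.5 + 0.01% Triton X-100; cpd preinc 15 min RT, rxn 90 min RT; stop/detect with 200 uM XO + 300 uM Fe(II) in 50 mM H2SO4, 30 min; A573/A405.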
ALOX12 inhib = qHTS Assay for Inhibitors of 12-hLO (12-human lipoxygenase) | Potency, µM (titrated, usually from 57.1 µM), for the others: at the highest dose activity change, negative = inhibition, most hits filed as inhibitors | hit rate 0.12% among 150,000 | purified 12-hLO, xylenol orange hydroperoxide absorbance; note: potency is the fitted concentration of half-maximal effect; nearly all actives have a fitted effect of over 55% in size
Target sequence (P18054 whole entry, looked up): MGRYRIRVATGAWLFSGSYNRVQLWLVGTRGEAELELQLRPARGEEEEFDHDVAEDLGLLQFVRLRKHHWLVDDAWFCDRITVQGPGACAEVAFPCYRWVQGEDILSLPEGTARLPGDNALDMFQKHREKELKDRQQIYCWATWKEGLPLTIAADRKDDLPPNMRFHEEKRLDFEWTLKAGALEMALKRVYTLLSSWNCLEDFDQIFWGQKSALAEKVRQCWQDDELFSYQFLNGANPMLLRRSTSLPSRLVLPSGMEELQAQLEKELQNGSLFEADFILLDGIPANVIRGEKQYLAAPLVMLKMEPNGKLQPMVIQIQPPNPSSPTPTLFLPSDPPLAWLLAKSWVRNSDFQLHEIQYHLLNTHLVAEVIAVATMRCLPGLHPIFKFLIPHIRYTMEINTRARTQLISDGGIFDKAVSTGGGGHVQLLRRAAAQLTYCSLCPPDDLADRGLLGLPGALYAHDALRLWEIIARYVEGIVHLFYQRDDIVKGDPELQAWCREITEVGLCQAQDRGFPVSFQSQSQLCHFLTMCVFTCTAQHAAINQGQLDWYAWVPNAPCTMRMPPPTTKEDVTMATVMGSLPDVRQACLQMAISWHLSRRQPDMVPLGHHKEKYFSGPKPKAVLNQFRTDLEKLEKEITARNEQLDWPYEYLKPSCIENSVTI
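Purified human 12hLO (150 nM final) was preincubated with compounds for 15 min at room temperature in 25 mM Hepes pH 7.0, 0.01% Triton X-100, then reacted with 40 uM arachidonic acid for 30 min. Hydroperoxide was detected with ferrous iron/xylenol orange.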
PNC inhibitor = High Content Assay for Compounds that inhibit the Assembly of the Perinucleolar Compartment | hit rate 3.1% among 140,000 | PC3M PTB-GFP, PNC prevalence imaging, 16 h; hits give low values | AID 2417, 2010 | activity change (PNC), negative = inhibition, % at 10 µM;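 active = readout at or below -70, meaning at least 70% loss of cells showing the perinucleolar compartment, a nuclear body marking cancer cells; inconclusive = readout between -30 and a set limit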;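 note: plate controls were DMSO wells for no effect and camptothecin positive control wells for full effect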
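PC3M cells stably expressing PTB-GFP, 750–1000 cells/well, treated 16 h at 37 °C with compound (23 nl of library stock), in duplicate. After paraformaldehyde fixation and Hoechst stain, imaged at 20x; PNC prevalence scored by image analysis.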
IMPase inh = qHTS Assay for Identifying the Cell-Membrane Permeable IMPase Inhibitors; Inositol monophosphatase 1 (Rattus norvegicus), P97697; CHO-M1 cells, IP1 accumulation, HTRF TR-FRET ratio; inhibition (IP1 accumulation), % at 46.1 µM; 120,000 tested, under 10 active; AID 901, 2007; active = well fitted curve in the direction sought with a large enough effect in the signal ratio, not every such curve was filed as active; inconclusive = small, poorly fitted or top-dose-only effect, or a change in a side signal; inactive = no such curve, though single readings can be large or run the other way; the % refers to the signal ratio;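 note: cells stimulated with carbachol in lithium chloride buffer; plate controls were DMSO basal wells for no effect and reference inhibitor wells for full effect; higher means more IMPase inhibition seen as more IP1 and lower FRET ratio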
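CHO-M1, 2000 cells/well, cultured 16–30 h; cpd up to 46 uM; carbachol (50 uM solution, stimulation buffer w/ 50 mM LiCl, pH 7.4), 30 min 37C; IP-One TR-FRET, 10 min RT; Ex 320/Em 665, 620; Hill-fit AC50.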
Starred values were filed as active, the others as inactive; ! = a repeat was not active; [ ] = another dose, or the depositor's remark. Unless noted, calls come from the whole dose curve; as a rule, active = well fitted curve in the direction sought with a large enough effect; inconclusive = small, poorly fitted or top-dose-only effect, or another doubt; inactive = no such curve, though single readings can be large; an effect the other way counts as inactive or inconclusive. Unless noted, % is set by controls: 0 for no effect and ±100 for the full control effect.

Screening COc1cc(C2c3c(-c4cc(C)cc(C)c4O)n[nH]c3C(=O)N2CCCO)cc(OC)c1OC (configuration not stated) returned 15-hLO-2 inh 2.1%, ALOX12 inhib -1.5%, PNC inhibitor -100.0* and IMPase inh 5.1.
Screening CCOC(=O)NCc1ccc(CNC(=O)OCC)cc1 returned 15-hLO-2 inh 1.6%, ALOX12 inhib 0.4%, PNC inhibitor 0.0 and IMPase inh 0.9.
`CC1(C)NC(=O)N(CCOCCOc2ccc3ccccc3c2Br)C1=O` gave 15-hLO-2 inh -5.6%, ALOX12 inhib 6.0%, PNC inhibitor -111.1* and IMPase inh 1.7.
O=C(NC1CCCCC1)C(c1cccnc1)N(C(=O)c1csnn1)C1CCCC1 (configuration not stated) was read as ALOX12 inhib -0.7%, PNC inhibitor -100.0* and IMPase inh 3.1.
Screening O=[N+]([O-])c1ccc(Cl)c(/C=N/n2c(-c3cccnc3)n[nH]c2=S)c1 returned ALOX12 inhib -1.0%, PNC inhibitor 3.1 and IMPase inh -7.2.
`CCOC(=O)CN1C(=O)S/C(=C/c2ccc(N3CCCCC3)o2)C1=O` gave 15-hLO-2 inh -21.2%, ALOX12 inhib -5.4%, PNC inhibitor inconclusive and IMPase inh 1.4.
Screening CC(C)C[C@H](NC(=O)[C@@H](O)[C@@H](N)Cc1ccccc1)C(=O)O returned 15-hLO-2 inh -6.5%, ALOX12 inhib 3.0% and IMPase inh -6.5.
Cc1nn(CCc2nn[nH]n2)c2nc(C(F)(F)F)cc(C(F)(F)F)c12 was read as 15-hLO-2 inh -0.9%, ALOX12 inhib 1.1%, PNC inhibitor -84.4* and IMPase inh 3.5.
`Cc1ccc(S(=O)(=O)Nc2ccc(C(=O)OCC(=O)N(CCC#N)c3ccccc3)cc2)cc1C` gave ALOX12 inhib -1.0% and PNC inhibitor -86.9*.
`Cc1nnc(SCC(=O)NNC(=O)c2ccccc2)n1-c1ccccc1` gave ALOX12 inhib 2.1% and PNC inhibitor -84.0*.
Screening CC(C)(C)n1ncc2c(=O)n(CC(=O)Nc3ccc4c(c3)OCO4)cnc21 returned 15-hLO-2 inh -0.7%, ALOX12 inhib -6.6%, PNC inhibitor -15.1 and IMPase inh -4.3.
Screening COc1ccc(NC(=O)c2ccco2)cc1NC(=O)c1cccs1 returned 15-hLO-2 inh 5.0%, ALOX12 inhib 6.8%, PNC inhibitor 16.7 and IMPase inh inconclusive.
For Cc1ccc(C(=O)COC(=O)c2cnccn2)cc1 the results were 15-hLO-2 inh -7.5%, ALOX12 inhib 2.0%, PNC inhibitor -102.2* and IMPase inh 0.4.
Cc1cccc(Oc2nc(CN3CCOCC3)nc3sc4c(c23)CCCC4)c1 was read as ALOX12 inhib -1.8% and PNC inhibitor -104.2*.
For CCCCNC(=O)Nc1ccccc1C(=O)NCCC the results were ALOX12 inhib -0.6%, PNC inhibitor -100.0* and IMPase inh inconclusive.
`Cc1ccc(CC2SC(=O)NC2=O)cc1Cl` (configuration not stated) gave ALOX12 inhib 23.8%, PNC inhibitor -100.0* and IMPase inh -11.2.
Screening CN1CCN(C2=Cc3ccccc3Sc3cc(F)c(F)cc32)CC1 returned ALOX12 inhib -0.8%, PNC inhibitor -87.6* and IMPase inh 25.8.
Screening COc1cc(C(=O)OCc2cc3ccccc3[nH]c2=O)cc(OC)c1OC returned ALOX12 inhib 1.2%, PNC inhibitor -100.0* and IMPase inh -4.7.
For Cc1[nH]c(=O)[nH]c(=O)c1/C=N/NC(=O)[C@H](CC(C)C)NC(=O)OC(C)(C)C the results were 15-hLO-2 inh 1.1%, ALOX12 inhib 5.0%, PNC inhibitor 24.2 and IMPase inh 3.7.
For O=C(CCCOc1ccccc1)N1CCCc2ccccc21 the results were 15-hLO-2 inh 0.7%, ALOX12 inhib -4.0%, PNC inhibitor -6.4 and IMPase inh -13.9.
O=C(NC1CCCCC1)c1ccc(Cc2nc3ccccc3[nH]2)cc1 was read as ALOX12 inhib -2.8%.
CCNC(=O)C1CN(S(=O)(=O)c2ccccc2)CCN1S(=O)(=O)c1ccccc1 (configuration not stated) was read as 15-hLO-2 inh 6.3%, ALOX12 inhib -0.6%, PNC inhibitor 5.4 and IMPase inh -2.3.
C=CCNC(=S)Nc1cccc2ccccc12 was read as 15-hLO-2 inh -11.8%, ALOX12 inhib -9.0%, PNC inhibitor -96.5* and IMPase inh 5.1.
Screening Cc1ccc(-c2nc3cccnc3s2)cc1NS(=O)(=O)c1ccc2c(c1)OCCO2 returned 15-hLO-2 inh -7.2%, ALOX12 inhib -6.6%, PNC inhibitor -108.4* and IMPase inh -14.8.
Screening CC[n+]1c(S(=O)(=O)[O-])ccc2ccc(C)cc21 returned 15-hLO-2 inh 4.3%, ALOX12 inhib -8.2%, PNC inhibitor 1.4 and IMPase inh -8.0.
Screening COc1ccc(-c2nc3c(c4c2C[C@H](c2ccccc2)OC4)CN(S(=O)(=O)c2ccc4c(c2)OCCN4C)CC3)c(C)c1 returned ALOX12 inhib 1.5%[11.4 µM].
Cc1ccc(-n2nnnc2SCC(=O)N2CCc3ccccc3C2)cc1 was read as ALOX12 inhib -4.5%, PNC inhibitor -100.0* and IMPase inh -10.5.
`CC(/C=C1\N=C(SCc2ccccc2Cl)SC1=O)=C\c1ccccc1` gave 15-hLO-2 inh 25.1µM*, ALOX12 inhib -6.0%, PNC inhibitor -12.0 and IMPase inh -5.1.
For Cc1onc(-c2c(Cl)cccc2Cl)c1C(=O)Nn1cnnc1 the results were 15-hLO-2 inh -4.3%, ALOX12 inhib 2.7%, PNC inhibitor -107.2* and IMPase inh 3.5.
For COc1ccccc1CNC(=O)C1CCN(Cc2nc(-c3cccc(Cl)c3)oc2C)CC1 the results were 15-hLO-2 inh 47.6%, ALOX12 inhib -9.0%, PNC inhibitor 4.7 and IMPase inh inconclusive.
CN(Cc1ccccc1)c1ccc(C(=O)O)cc1[N+](=O)[O-] was read as ALOX12 inhib -4.0%, PNC inhibitor -23.2 and IMPase inh 4.5.
For COc1cc(N=c2ssnc2Cl)c(OC)cc1Cl the results were 15-hLO-2 inh 25.1µM*, ALOX12 inhib 20µM*, PNC inhibitor 10.4 and IMPase inh 8.7.
Screening C=CCc1ccccc1OC[C@H](O)CNC(C)C returned 15-hLO-2 inh 31.0%[25.6 µM], ALOX12 inhib 3.8%[25.6 µM] and IMPase inh -3.1[20.6 µM].
For CCOc1ccc(NCc2nc3ccccc3n2CCOc2ccccc2)cc1 the results were ALOX12 inhib -5.6% and PNC inhibitor -113.4*.

From PubChem BioAssay
